Results on 52 compounds are retold here after PubChem BioAssay AID686978 (National Center for Advancing Translational Sciences (NCATS), 2013).

Among all 420,000 compounds or so, about 64,000 (15%) were called active. Inconclusive results (about 27%) are left out. Only a sample is shown. A number with no mark means an inactive call. Calls come from the whole dose curve; as a rule, active = well fitted inhibition curve with a large enough effect; inconclusive = small, poorly fitted or top-dose-only effect; inactive = flat fitted curve, though single readings scatter.
% is set by controls: 0 for no effect and ±100 for the full control effect; potency is the fitted concentration of half-maximal effect.

The assay can be described thus: qHTS for Inhibitors of human tyrosyl-DNA phosphodiesterase 1 (TDP1): qHTS in cells in absence of CPT. Note: nearly all actives have a fitted effect of over 55% in size. The note with it: DT40 Tdp1-/- hTDP1 cells, no CPT, ATP luminescence, 48 h; activity change, negative = growth inhibition: at 46.2 µM (top of the series). The text has this: Human tyrosyl-DNA phosphodiesterase 1 (TDP1) is a novel repair gene, and we propose to use it as a new target for anticancer drug development. TDP1 is not an essential protein, but under treatment with topoisomerase I poison (camptothecin: CPT), TDP1 works as a critical factor for cell survival. To directly identify novel TDP1 inhibitors active in a cellular environment, we have knocked-out the Tdp1 gene in chicken DT40 cells (Tdp1-/-) and generated a complemented counterpart cells that contains a stable transfection of the human TDP1 gene (Tdp1-/-;hTDP1 cells). For the primary screen, Tdp1-/-;hTDP1 cells will be exposed to small molecules in the presence or absence of CPT, and their growth kinetics will be evaluated after 48 hours by measuring ATP activity. […] The hit compounds will then be evaluated in the presence or absence of CPT using Tdp1-/- cells. […] In tertiary assays, biochemical gel-based assays will be used to assess whether the hit compounds specifically target TDP1.
To this end, we have screened this cell line against the MLSMR in two primary screens. In one screen we add CPT and in the other we screen in the absence of CPT; this AID represents the screen where CPT was absent.
NIH Chemical Genomics Center [NCGC]
NIH Molecular Libraries Probe Centers Network [MLPCN]
Assay Submitter (PI): Yves Pommier, NCI
DT40-hTDP1 cells without 20 nM Camptothecin (add 20 microL of DMSO in 1 L of cell culture medium) were dispensed at 400 cells/5microL/well in tissue culture treated 1536-well white wall/solid bottom assay plates (Greiner Bio-One North America, NC, U.S.A.) using a Multidrop Combi 8 channel dispenser (Thermo Fisher, Waltham, MA, USA). 23 nL compounds and controls were transferred using the pin tool (Kalypsys, San Diego, CA, USA) to the assay plates. The assay plates were then incubated at 37 masculineC for a minimum 48 hr. Three microL of Cell Titer Glo solution was added to the plates and incubated at RT in dark for 30 min. Luminescence was read using ViewLux (Perkin Elmer) with 1 sec exposure slow speed, high gain and 2x binning.
On the technique in general: qHTS replaces the single test concentration by a dilution series.
For the compound `CC(=NNC(N)=O)C1CC2CCC1CC2` (configuration not stated), the “activity change, negative = growth inhibition” value was -5.2%.

With `O=C(NC(Cc1ccccc1)C(=O)O)/C(=C\c1ccccc1)NC(=O)c1ccco1` (configuration not stated), the “activity change, negative = growth inhibition” value is 2.76%.

Consider `CC12CCC(C(=O)N(NC(=O)c3ccccc3O)C1=O)C2(C)C` (configuration not stated), for which the Potency was 18.4 µM (active).

As to `Cc1ccc(-c2nnc(SC(C)C#N)n2N)cc1` (configuration not stated), the “activity change, negative = growth inhibition” value was -11.7%.

In the case of `O=C(NCCCN1CCOCC1)c1cc2c(s1)CCC2`, the “activity change, negative = growth inhibition” value is -0.232%.

For `CC1CCCC(NC(=O)CN2CCN(Cc3ccc(Cl)cc3)C2=O)C1C` (configuration not stated), the Potency was 23.1 µM (active).

With `O=C(CSc1ncn[nH]1)Nc1nsc(-c2ccccc2)n1`, the “activity change, negative = growth inhibition” value is -15.2%.

Take `CCCCc1nnc(NC(=O)CSc2nc(N)cc(=O)[nH]2)s1`: the “activity change, negative = growth inhibition” value was -5.73%.

Regarding `CN(C)/C=C/c1c(C#N)c(=O)ncn1Cc1ccccc1`, the “activity change, negative = growth inhibition” value is 11.3%.

Regarding `COC(=O)C1CCCCN1C(=O)c1ccc(OC2CCN(C(C)=O)CC2)c(OC)c1` (configuration not stated), the “activity change, negative = growth inhibition” value is -10.1%.

In the case of `O=C(NCc1cccs1)c1ccc(CS(=O)Cc2ccccc2Cl)o1` (configuration not stated), the “activity change, negative = growth inhibition” value was -3.62%.

For the compound `O=C(O)CSc1nccn1-c1cccc(Cl)c1`, the “activity change, negative = growth inhibition” value is -24.7%.

For `COc1cc(-c2cc(C(=O)OCC(=O)Nc3ccc4c(c3)OCO4)c3ccccc3n2)cc(OC)c1OC`, the “activity change, negative = growth inhibition” value was 2.26%.

For `O=C(CSc1ccc(-c2ccccc2)nn1)NCC1CCCO1` (configuration not stated), the “activity change, negative = growth inhibition” value was -15.8%.

With `CC(=O)Nc1ccc(SCC(=O)NC(=O)c2ccc(Cl)cc2)cc1`, the “activity change, negative = growth inhibition” value was -7.14%.

On to `CC(C)(C)NC(=O)NC(=O)COC(=O)Cn1c(C(F)(F)F)nc2ccccc21`, for which the “activity change, negative = growth inhibition” value was -6.14%.

Turning to `COc1cc(=O)n2c(c1C(=O)NCc1ccco1)CCN(Cc1ccccc1)CC2`, the “activity change, negative = growth inhibition” value was -17.1%.

Regarding `CCCn1c(=N)n(CC(=O)c2ccc(Cl)c(Cl)c2)c2ccccc21`, the Potency is 11.6 µM (active).

Consider `Oc1ccc(Br)cc1/C=N/Nc1ccccn1`, for which the Potency was 3.66 µM (active).

For `O=C(c1ccccc1)N1CCN(C(=O)N2CCCCC2)CC1`, the “activity change, negative = growth inhibition” value was 0.232%.

With `O=C(Cn1c(=O)sc2ccccc21)Nc1ccc2c(c1)OCCO2`, the “activity change, negative = growth inhibition” value is -13.3%.

As to `COc1cc(NS(=O)(=O)c2cccs2)cc(OC)c1`, the “activity change, negative = growth inhibition” value was -16.9%.

On to `COc1ccccc1NC(=O)[C@H](COCc1ccccc1)NC(=O)OC(C)(C)C`, for which the Potency is 18.4 µM (active).

For the compound `COc1cccc(CN2CCC(C(=O)NC(c3ccc4c(c3)OCO4)c3ccccn3)CC2)c1` (configuration not stated), the “activity change, negative = growth inhibition” value is -23.3%.

Consider `COc1cc2nc(N3CCN(C(=O)[C@@H]4CCCO4)CC3)nc(N)c2cc1OC`, for which the “activity change, negative = growth inhibition” value is -0.983%.

On to `CCN(CC)CCCC(C)n1c2nc(=O)[nH]c(=O)c-2nc2cc(Cl)ccc21` (configuration not stated), for which the Potency is 8.2 µM (active).

As to `O=C(CC1Oc2ccc(Cl)cc2NC1=O)NCc1ccccc1` (configuration not stated), the “activity change, negative = growth inhibition” value is -3.5%.

Take `Cc1cc(NC(=O)c2cccc(Cl)c2)ccc1-c1cc2ccccc2oc1=O`: the Potency is 23.1 µM (active).

With `Cc1ccc(C(=O)OCC(=O)NCc2ccc3c(c2)OCO3)s1`, the “activity change, negative = growth inhibition” value was -5.24%.

Regarding `Cc1c(C)n2c(SCC(=O)N3CCCC3)nnc2[nH]c1=O`, the “activity change, negative = growth inhibition” value was 0.243%.

Take `O=[N+]([O-])c1ccc(N2CCN(c3ccc(F)cc3)CC2)cn1`: the “activity change, negative = growth inhibition” value is -4.53%.

With `C[C@H]1CN([C@@H](C)CO)C(=O)Cc2cc(NS(C)(=O)=O)ccc2O[C@@H]1CN(C)CC1CC1`, the “activity change, negative = growth inhibition” value was -11%.

`Cc1ccc(NC(=O)Nc2cccnc2)cc1`: the “activity change, negative = growth inhibition” value is 6.11%.

Regarding `CN(Cc1ccccc1)C(=O)CCNC(=O)Cn1cnc2ccccc2c1=O`, the “activity change, negative = growth inhibition” value is -15.3%.

As for `CCN(CC)C(=O)C1=C(C)N(Cc2ccc(C(C)(C)C)cc2)C(=O)C(CC(=O)NCc2cccc3ccccc23)C1` (configuration not stated), the Potency is 16.4 µM (active).

Consider `CCOC(=O)CN/C=C(\C#N)c1ccc(F)cc1`, for which the “activity change, negative = growth inhibition” value was 8.78%.

As for `COc1ccc(Cl)cc1NC(=O)CSc1nc2ccccc2c2nc(-c3ccccc3)nn12`, the “activity change, negative = growth inhibition” value is -6.83%.

In the case of `CCOC(=O)N/N=C1\CC(C)S(=O)(=O)c2ccc(Cl)cc21` (configuration not stated), the “activity change, negative = growth inhibition” value is -29.5%.

Turning to `CC1CCCCC1NC(=O)c1cn(C)c2ccc(S(=O)(=O)N3CCOCC3)cc2c1=O` (configuration not stated), the “activity change, negative = growth inhibition” value is 8.68%.

Take `O=C1NC(=O)C(CCc2ccccc2)(c2ccccc2)N1` (configuration not stated): the “activity change, negative = growth inhibition” value was -19.1%.

As for `CCOc1ccc(CCNC(=O)Nc2ccccc2)cc1OCC`, the “activity change, negative = growth inhibition” value is -29.6%.

On to `O=C(Nc1ccc([N+](=O)[O-])cc1)c1cnn2c1NC(=C1CC1)C=C2C(F)F`, for which the “activity change, negative = growth inhibition” value is -1.42%.

Turning to `Cc1ccc(S(=O)(=O)C2C(=O)NC3(C)CC2c2ccccc2O3)cc1` (configuration not stated), the “activity change, negative = growth inhibition” value was -3.39%.

As to `Cc1cccc([C@@H]2[C@@H]3C(=O)N(C)C(=O)[C@@H]3[C@@H]3C(=O)Nc4ccccc4C(=O)N23)c1`, the “activity change, negative = growth inhibition” value was -7.16%.

As for `CN(C)c1ccc(C=Nc2ccc(/C=C/c3ccnc4ccccc34)cc2)cc1`, the Potency is 17.8 µM (active).

Consider `C[C@H]1CC[C@]2(O[C@@H](CCO)C[C@@H](O)[C@@H]2O)O1`, for which the “activity change, negative = growth inhibition” value was -14.8%.

In the case of `CCc1nc2ccc(C(=O)N3CCN(S(=O)(=O)CC)CC3)cn2c1N(C=O)CCC(C)C`, the “activity change, negative = growth inhibition” value is -19.4%.

For the compound `NC1=C([N+](=O)[O-])C(c2ccccc2)C2=C(CCCC2=O)O1` (configuration not stated), the “activity change, negative = growth inhibition” value is 2.25%.

With `CCCc1cc(=O)[nH]c(SCc2ccc(C#N)cc2)n1`, the “activity change, negative = growth inhibition” value was -8.85%.

Turning to `CCN1C(=O)[C@H]2[C@@H](c3ccccc3)N[C@]3(CCCN(Cc4ccc(C)cc4)C3=O)[C@H]2C1=O`, the “activity change, negative = growth inhibition” value is -5.24%.

Take `CN(CC(=O)N1CCN(c2ccccc2)CC1)S(=O)(=O)c1cccs1`: the “activity change, negative = growth inhibition” value is -22.1%.

As to `Cc1cc(C)c2c(-n3cccc3)c(C(=O)NNS(=O)(=O)c3ccc(F)cc3)sc2n1`, the “activity change, negative = growth inhibition” value was 3.21%.
